# About 83,000 compounds went through this panel and 20% of them were active in at least one assay; those are over-represented in the sample as a whole.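 The test compound was applied at a single concentration to cells in 96-well plates for 48 hours, and percent growth was recorded.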 The source made the active and inactive calls. The calls were made as follows: active = growth percent below 10; inactive = the rest.
# Test system: NCI-H23 lung
# Test: NCI-60 one-dose screen, 48 h (100 = growth as untreated, 0 = no growth, -100 = all killed)
# Settings: 10 µM unless noted
row,Compound,growth
1,O=C1c2cccc3cccc(c23)C(=O)N1N1C(=O)c2cccc3c(N4CCOCC4)ccc(c23)C1=O,89.1% (inactive)
2,CCO/C=N/C1=C(C#N)C(c2ccc(OC)cc2)c2sc3c(F)cccc3c2O1 (stereo not given),48.9% (inactive)
3,Cc1ccc(CNc2ccc(Cl)cc2NCc2ccc(C)c(O)c2)cc1O,3.7% (active)
4,O=C(c1ccc(-c2nc(CSc3nc4ccccc4s3)no2)cc1)N1CCSCC1,52.9% (inactive)
5,C/C(=C(/c1ccc(Cl)cc1)c1ccc(OCCN2CCCC2)cc1)c1ccc(Cl)cc1,80.3% (inactive)
6,CC[C@]12C=CCN3CC[C@@]4(c5cc(NC(=O)CCC(=O)OCc6cn(Cc7ccc(F)cc7)nn6)c(OC)cc5N(C)[C@H]4[C@@](O)(C(=O)OC)[C@@H]1OC(C)=O)[C@@H]32,97.2% (inactive)
7,C=C(C)[C@@H]1CC[C@]2(C(=O)O)CC[C@]3(C)[C@H](CC[C@@H]4[C@@]5(C)C[C@@H](Cc6cn(CCO[C@@H]7O[C@H](COC(C)=O)[C@H](OC(C)=O)[C@H](OC(C)=O)[C@H]7OC(C)=O)nn6)[C@H](O)C(C)(C)[C@@H]5CC[C@]43C)[C@@H]12,60.5% (inactive)
8,C=CCn1c(SCC(=O)Nc2ccc(C(=O)/C=C/c3ccc(Cl)cc3)cc2)nnc1-c1cc(-c2ccc(S(N)(=O)=O)cc2)nc2ccccc12,99.3% (inactive)
9,CCOC(=O)C1=NN(c2ccccc2)C(=O)/C1=C\N1C(=O)CC(=O)NC1=S,99% (inactive)
10,CC12CCC3c4ccccc4CCC3(CO1)C2 (stereo not given),98.3% (inactive)
11,O=C1CC(N2C(=O)/C(=C/C(Cl)=C\c3ccc([N+](=O)[O-])cc3)SC2=S)C(=O)N1c1ccc(Cl)cc1 (stereo not given),17.3% (inactive)
12,CC1(C)c2[nH]c3ccccc3c2C[C@]2(C)[C@H]3CC=C4[C@@H]5C[C@@](C)(C(N)=O)CC[C@]5(C)CC[C@@]4(C)[C@]3(C)CC[C@@H]12,51.2% (inactive)
13,CCCCCOc1ccc(C(=O)/C(Br)=C/C(=O)O)cc1,91.9% (inactive)
14,CC(C)N1CCN(Cc2ccc3c(NNC(=O)c4ccccc4)nc4cc(F)ccc4n23)CC1,28.6% (inactive)
15,N#Cc1cccc(NC(=O)c2oc3ccccc3c2-c2cnn(-c3ccccc3)c2)c1,83.7% [50 µM] (inactive)
16,Cc1cccc(N2CCN(CC(O)COc3ccc(Cl)cc3)CC2)c1 (stereo not given),109% (inactive)
17,CCOC(=O)c1c(C)nc2c(c1N)CC(=O)N2Cc1cc(F)cc(Cl)c1,81.8% (inactive)
18,C[C@@H]1CCC[C@H]1CC(N)C(=O)O (stereo not given in full),97.2% (inactive)
19,O=CC1(C2(C=O)c3ccccc3-c3ccccc32)c2ccccc2-c2ccccc21,-28.8% (active)
20,O=C1Nc2ccc(I)cc2C1=O,89.7% (inactive)

row,Compound,growth
1,CN1CCN(c2ccc(NC(=O)c3nc4ccc5[nH]ncc5c4c4c3CCCC4)cc2C(F)(F)F)CC1,90.2% (inactive)
2,CN(C)C1CCN(Cc2ccc(NC(=O)c3cncc(C#Cc4cnc(N)c5ncccc45)c3)cc2C(F)(F)F)CC1,84.7% (inactive)
3,COc1ccc(C/C(C)=C(/c2ccc(OCCN3CCCCC3)cc2)c2ccc(OC(=O)NCc3ccccc3)cc2)cc1,-84.6% (active)
4,COc1ccccc1NC(=O)Cn1cc(CN2CCN(c3ccnc4cc(Cl)ccc34)CC2)nn1,89.2% (inactive)
5,N=C(N)c1ccc(-c2ccc(-c3ccc(F)cc3)o2)o1,44.8% (inactive)
6,CN1C(=O)/C(=C/c2ccc(C(=O)Nc3ncc(Cc4ccc(Cl)cc4)s3)cc2)SC1=S,65.7% (inactive)
7,CCCCCC(=O)OCC(=O)O[C@@H]1C[C@]2(C(C)C)O[C@@]1(C)[C@@H]1CC[C@@H](C)[C@H]1[C@@H]2OC(=O)/C=C/c1ccccc1,91.3% (inactive)
8,CC(=O)N(N=Nc1ccccc1)c1cccc2ccccc12,86.9% (inactive)
9,COc1ccc(/C=C2\C(=O)N=C3N2NC(c2cc(Br)ccc2O)C=C(C)N3c2ccccc2)cc1 (stereo not given),94.7% (inactive)
10,CC(C)(C)[Si](C)(C)O[C@H]1C(=O)C=CN2CC=C[C@@H]12,93.3% [100 µM] (inactive)
11,C=C1C(=O)O[C@H]2[C@H]1CC/C(COC(=O)CSCCSCC(=O)OC/C1=C/CC[C@@]3(C)O[C@H]3[C@H]3OC(=O)C(=C)[C@@H]3CC1)=C\CC[C@@]1(C)O[C@@H]21,40.6% (inactive)
12,Brc1ccc2[nH]cc(-c3nonc3-c3c[nH]c4ccccc34)c2c1,45.2% (inactive)
13,COc1cccc(NC(=O)Cn2cc(CN3CCN(c4ccnc5cc(Cl)ccc45)CC3)nn2)c1,95% (inactive)
14,CCOc1ccc(NC(=O)CSc2oc(-c3ccccc3)nc2S(=O)(=O)c2ccc(F)cc2)cc1,65.8% (inactive)
15,O=C1Nc2ccc(Br)cc2/C1=N/c1n[nH]c(=S)s1,93.3% (inactive)
16,COc1ccc(C(=O)C2C(c3ccc(OC)cc3)CN(C)C23C(=O)Nc2ccccc23)cc1 (stereo not given),86.1% (inactive)
17,Cc1noc(C)c1C(=O)OCc1coc2ccccc2c1=O,71.3% (inactive)
18,C[C@]12CC[C@@H]3c4ccc(O)c([N+](=O)[O-])c4CC[C@H]3[C@@H]1CCC2=O,95.7% (inactive)
19,COc1cccc([C@H]2c3[nH]c4ccccc4c3C[C@H]3C(=O)N(CCCCCCC(=O)NO)CC(=O)N23)c1,66.8% (inactive)
20,CO/N=C(/C)c1ccc(NC(=O)CSc2nnc(-c3ccncc3)n2-c2ccccc2)cc1,46.9% (inactive)

# Source: PubChem BioAssay (NCI)
